HepG2 tox = qHTS for Inhibitors of TGF-b: Cytotox Counterscreen; AID 588856, 2011; 0.76% of 410,000 active; Potency, µM (top dose mostly 46.1 µM), usual class: cytotoxic; HepG2 CAGA-GFP viability, ATP luminescence, 18 h
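CellTiter-Glo luminescence gave cytotoxicity after 18 hours at 37 degrees C. The cells were HepG2 CAGA-GFP in 1% FBS DMEM, stimulated with 500 pg/mL TGF-beta after compound addition. %Activity was normalised to no-cell wells (complete cell-killing) and DMSO (no toxicity), and curves were fitted and classified.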
ATXN viability = Viability Counterscreen for Primary qHTS for Inhibitors of ATXN expression; S2 cells (HEK-293 line with an ATXN2-luciferase reporter) viability, CellTiter-Fluor protease fluorescence, 24 h; Potency, µM (titrated, usually from 56.7 µM), actives largely listed as cytotoxic; 0.49% of 400,000 active; note: nearly all actives have a fitted effect of over 40% in size
TGFb inhibitor = qHTS for Inhibitors of TGF-b; HepG2 CAGA-GFP TGF-b/SMAD3 reporter, GFP fluorescence, 18 h; TGF-beta stimulated, 500 pg/mL final; 1.2% of 410,000 active; Potency, µM (doses to about 46.1 µM), most hits filed as inhibitors; note: nearly all actives have a fitted effect of over 65% in size
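TGF-beta reporter screen: HEPG2 CAGA-GFP, 1% FBS, 500 pg/mL TGF-beta final, 18 h; per-cell GFP summed per well; curves fitted and categorized by class.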
ATXN2 expr inh = Primary qHTS for Inhibitors of ATXN expression; Potency, µM (top dose mostly 57 µM), usual class: inhibitors; AID 1745845, 2022; HEK-293 ATXN2-luciferase reporter, luminescence, 24 h; 0.72% of 360,000 active; note: nearly all actives have a fitted effect of over 55% in size
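qHTS (up to 57 uM final) was run with 24 h compound exposure of reporter cells at 37 °C. Each well was multiplexed: SteadyGlo luminescence measured ATXN2-luciferase expression after a fluorogenic Gly-Phe-AFC viability readout (25 uM final).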
TDP1 cell CPT = qHTS for Inhibitors of human tyrosyl-DNA phosphodiesterase 1 (TDP1): qHTS in cells in presence of CPT. chicken DT40 Tdp1-/-;hTDP1 cells + 20 nM CPT, ATP luminescence, 48 h. Potency, µM (highest dose often 46.2 µM), actives largely listed as inhibitors. 12% of 420,000 active; note: nearly all actives have a fitted effect of over 55% in size
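Chicken DT40 Tdp1-/- cells complemented with human TDP1, 400 cells/well, exposed to compounds plus 20 nM camptothecin for at least 48 h at 37 C; viability read as ATP content by CellTiter-Glo luminescence.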
TDP1 cell noCPT = qHTS for Inhibitors of human tyrosyl-DNA phosphodiesterase 1 (TDP1): qHTS in cells in absence of CPT. DT40 Tdp1-/- hTDP1 cells, no CPT, ATP luminescence, 48 h. Potency, µM (doses to about 46.2 µM), usual class: inhibitors. 15% of 420,000 active. AID 686978, 2013; note: nearly all actives have a fitted effect of over 55% in size
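Growth kinetics read by CellTiter-Glo luminescence after ≥48 hr at 37 °C. Cells: DT40 Tdp1-/- stably carrying human TDP1, 400 per well, compound exposure in the absence of CPT (DMSO vehicle).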
Hits are given with their value; - = inactive; ? = inconclusive; . = not tested or not shown; [ ] = dose if it differs, or a comment. The list is not random: actives were taken first. Their share in the collection is about 17%. Calls come from the whole dose curve; as a rule, active = well fitted curve in the direction sought with a large enough effect; inconclusive = small, poorly fitted or top-dose-only effect, or another doubt; inactive = no such curve, though single readings can be large; an effect the other way counts as inactive or inconclusive.

SMILES | HepG2 tox | ATXN viability | TGFb inhibitor | ATXN2 expr inh | TDP1 cell CPT | TDP1 cell noCPT
COC(=O)C1CCN(Cc2ccc3c(c2)CN(C(=O)c2cc(C)on2)CCO3)CC1 | . | - | . | . | -[9.04 µM] | -
CCc1ccc(CN(Cc2ccco2)C(=O)c2ccc(C)cc2)cc1 | - | . | - | . | ? | ?
O=C(Nc1ccccc1)N1CCC2(CC1)CCN(C(=O)c1ccco1)CC2 | . | . | . | . | - | ?
CC(C)(C)NCC(O)CON=C1c2ccccc2-c2ccccc21 (stereo unspecified) | 11µM | . | ? | - | 21µM | ?
OCC1=CC[N+]2(Cc3ccccc3)CCC(O)[C@@H]12 (stereo partly specified) | . | . | . | . | -[9.04 µM] | -[9.04 µM]
CCOCCc1nn2c(=O)cc(COC(=O)c3ccc(NC(=O)C(C)(C)C)cc3)nc2s1 | - | - | - | - | 16.4µM | 13µM
CN(C)CCNc1nc(Oc2cccc(F)c2)c2sccc2n1 | - | - | - | - | ? | ?
O=C(Nc1ccc(Cl)cc1)C1Cc2c(-c3ccccc3)ccnc2O1 (stereo unspecified) | - | - | - | - | ? | ?
O=C1[C@@H]2[C@@H]3C[C@@H]([C@H]4ON=C(c5ccc(Cl)cc5)[C@@H]34)[C@@H]2C(=O)N1C1CCCCC1 | - | - | ? | - | 16.4µM | 9.2µM
Cc1ccc(C(C#N)c2ccc3c(C(F)(F)F)cc(C(F)(F)F)nc3n2)cc1 (stereo unspecified) | - | ? | - | ? | 26µM | 18µM
CCn1c(SCC(=O)Nc2cc(C)ccc2C)nc2c(c1=O)SC(C)C2 (stereo unspecified) | - | - | - | - | - | -
Cc1[nH]c(C=C2C(=O)Nc3ccccc32)c(C)c1CCC(=O)O | . | . | . | 1.1µM | . | .
CC(NC(=O)C1CC(=O)N(c2ccc3c(c2)OCCO3)C1)c1ccccc1 (stereo unspecified) | - | - | - | . | - | -
Cc1cccc(NC(=S)NC(=O)c2ccco2)c1C | - | - | - | - | - | -
Cc1ccc(OCC(=O)N(Cc2ccc(N(C)C)cc2)CC2CCCO2)cc1C (stereo unspecified) | - | . | - | . | 15µM | 15µM
CC(C)(C)OC(=O)NCCc1nnc(S(=O)(=O)Cc2ccc(Cl)cc2Cl)o1 | 14.1µM | . | 10µM | ? | 1.64µM | 2.59µM
COc1ccc(C#Cc2cnc3c(c2)C(=O)N([C@H](C)CO)C[C@@H](C)[C@H](CN(C)C(=O)CN(C)C)O3)cc1 | - | - | - | - | - | -
C=CCN1C(=O)C2(OCCCO2)c2cc(Cl)ccc21 | - | - | - | - | - | -
COc1ccccc1OCCn1c(-c2ccc(Br)cc2)nc2ccccc2c1=O | - | - | - | - | - | -
CN=c1scc(-c2ccc(OC)cc2)n1/N=C(\C)c1cccnc1 | - | . | - | - | ? | 18µM
COc1ccc(-c2c(-c3cc(OC)cc(OC)c3)n(C)c3ccc(-c4ccc(OC)cc4F)cc23)cc1 | - | - | - | - | ? | ?
Brc1ccc(Nc2c3c(nc4nncn24)CCC3)cc1 | - | . | . | . | ? | 18µM
COc1ccc(C(C)=O)c(OCC(=O)NCCC2=CCCCC2)c1 | - | - | - | . | - | 0.581µM
Cc1cccc(N2CCN(C(=O)C3CCCN(S(=O)(=O)c4c(C)noc4C)C3)CC2)c1C (stereo unspecified) | - | - | - | ? | 23.1µM | 23.1µM
O=C(O)c1ccc(NC(=S)NC(NC(=O)c2ccco2)C(Cl)(Cl)Cl)cc1 (stereo unspecified) | - | . | - | . | - | -
SMILES | HepG2 tox | ATXN viability | TGFb inhibitor | ATXN2 expr inh | TDP1 cell CPT | TDP1 cell noCPT
COc1ccc(NC(=O)c2cc(C)nc3c2c(C)nn3-c2ccc(C)cc2)cc1OC | - | - | - | - | ? | 15µM
Cc1nc(-c2ccccc2)sc1CCNS(=O)(=O)c1ccc(Br)cc1 | - | - | 11.2µM | ? | . | .
CCOC(=O)c1c(C)[nH]c(C(=O)OCC(=O)NCc2ccc(F)cc2)c1C | - | ? | - | . | - | ?
Cc1cccc(NS(=O)(=O)c2ccc(C(=O)N3CCCC3)cc2)c1C | - | - | - | - | - | 15µM
COc1ccc(OCc2cc(/C=N\NC(=O)c3ccccc3)ccc2OC)cc1 | - | - | - | - | 4.6µM | 5.2µM
CCOC(=O)C1=C(N)Oc2ccc3ccccc3c2C1c1cccc(O)c1 (stereo unspecified) | - | ? | 11.2µM | ? | - | ?
Cc1ccccc1C(=O)c1cccn1CC(=O)N1CCCCC1 | - | - | - | . | - | ?
O=C(N/N=C/c1ccc([N+](=O)[O-])o1)c1ccc2c(c1)OCO2 | 11.2µM | - | 15.8µM | 10µM | 2.31µM | 5.8µM
COc1ccc(CCn2c(=N)c(C(=O)NCc3ccco3)cc3c(=O)n4ccccc4nc32)cc1OC | - | ? | - | . | 7.31µM | 6.51µM
COc1ccc(Cl)cc1S(=O)(=O)Nc1ccc2[nH]c(=O)[nH]c2c1 | - | . | - | . | 20.6µM | 16.4µM
CC(C)(C)c1cc(NCc2ccccn2)n2ncc(-c3ccc(Cl)cc3)c2n1 | - | - | - | . | ? | 16µM
CC1(C)CN(Cc2ccccc2)C(=O)[C@H]1CC(=O)Nc1ccc(Br)cc1 | - | - | - | - | ? | 13µM
CC1=Nc2cc(C(=O)NC3CCCCC3)ccc2Sc2ccc(Cl)cc21 | - | . | ? | . | 0.82µM | 1µM
C#CCN(C[C@H]1[C@H](OC(=O)Nc2c(C)noc2C)[C@H](OC(=O)Nc2c(C)noc2C)C[C@@H](C(=O)OC)[C@H]1C(=O)OC)S(=O)(=O)c1ccc(C)cc1 | - | - | - | - | 21µM | 15µM
CCOC(=O)N1CCC(NC(=O)c2cc(-c3ccc(OC)cc3)nc3ccccc23)CC1 | - | - | - | - | ? | ?
CC(C)NC(=O)N(C)C[C@@H]1Oc2ncc(-c3cccc(C#N)c3)cc2C(=O)N([C@H](C)CO)C[C@@H]1C | - | - | - | - | - | -
C#CCN(C[C@H]1[C@H](OC(=O)NCCCCCC)[C@H](OC(=O)NCCCCCC)C[C@@H](C(=O)OC)[C@H]1C(=O)OC)S(=O)(=O)c1ccc(C)cc1 | - | ? | ? | - | 4.1µM | 5.8µM
O=S(=O)(c1ccccc1Br)N(Cc1ccccc1)CC(O)COCc1ccccc1 (stereo unspecified) | - | ? | ? | - | 23.1µM | ?
COc1cc(-c2noc(C)c2/C=C/c2ccc(N)cc2)cc(OC)c1OC | - | ? | ? | - | 1.16µM | 1.03µM
O=C(COC(=O)/C=C/c1ccc(C(F)(F)F)cc1)NC1CCS(=O)(=O)C1 (stereo unspecified) | - | - | - | - | ? | 21µM

Compound activity as filed in PubChem BioAssay.
